Laboratory results reported in PubChem BioAssay.
The source made the active and inactive calls.

Columns and labels:
[1] = compound effects on lung adenocarcinoma cell viability – A549, calcein-AM fluorescence, 48 h, basal, profiling panel (AID 1162); details: higher = more signal
[2] = compound effects on differentiated 3T3-L1 adipocyte viability – cell-based, 3T3-L1 adipocytes, calcein-AM fluorescence, 48 h, basal, profiling panel (AID 1163); details: 3T3-L1 adipocytes viability, higher = more signal
[3] = compound effects on hepatocellular carcinoma cell viability – HepG2, calcein-AM fluorescence, 48 h, basal, profiling panel (AID 1164); details: higher = more signal
[4] = compound effects on multiple myeloma cell viability – MM1S, calcein-AM fluorescence, 48 h, basal, profiling panel (AID 1165); details: higher = more signal;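 note: viability of MM1S multiple myeloma cells under basal unstimulated conditions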
[5] = calcein-AM signal in unstimulated myeloma cells – cell-based, calcein-AM fluorescence, 48 h, PK04 Diversity Set, profiling panel (AID 1166); details: RPMI8226 myeloma viability, higher = more signal;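 note: cells grown under basal conditions without added stimulus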
[6] = JC-1 mitochondrial signal, unstimulated HepG2 cells – cell-based, JC-1 fluorescence, 24 h, 100 nL compound, profiling panel (AID 1167); details: HepG2 mitochondrial potential, higher = more signal
[7] = JC-1 mitochondrial signal, unstimulated adipocytes – cell-based, JC-1 fluorescence, 3T3-L1 adipocytes, 24 h, 100 nL compound, profiling panel (AID 1168); details: JC-1 mitochondrial fluorescence, higher = more signal, called active from +8 up or from −8 down
[8] = JC-1 mitochondrial signal, unstimulated myeloma cells – cell-based, JC-1 fluorescence, RPMI8226, 24 h, 100 nL compound, profiling panel (AID 1169); details: JC-1 mitochondrial potential fluorescence, higher = more signal
[9] = JC-1 mitochondrial signal, unstimulated MM1S myeloma – cell-based, JC-1 fluorescence, 24 h, 100 nL compound, profiling panel (AID 1170); details: MM1S mitochondrial potential, higher = more signal
[10] = resazurin metabolic signal in A549 cells – cell-based, resazurin fluorescence, 24 h, PK04 Diversity Set, profiling panel (AID 1171); details: A549 viability, higher = more signal, called active from +8 up or from −8 down
Note: test concentration not given here.

Compound | z-score [1] | z-score [2] | z-score [3] | z-score [4] | z-score [5] | z-score [6] | z-score [7] | z-score [8] | z-score [9] | z-score [10]
C=COC[C@@H]1CN2[C@@H](CC[C@@H](C)[C@@H]2c2ccc(Br)cc2)C(=O)O1 | -0.0396 | 0.566 | -0.388 | -1.04 | -0.731 | -0.284 | 0.347 (inactive) | -0.795 | -0.228 | 0.378 (inactive)
C[C@@H](c1ccccc1)N1C(=O)[C@H]2[C@H]3[C@H](O)[C@H](O)CC(=O)[C@H]3CC[C@H]2C1=O | 0.614 | 0.205 | 0.92 | 0.358 | -0.094 | 0.311 | 1.27 (inactive) | -0.826 | 1.05 | 0.288 (inactive)
CCOC(=O)CCN1C(=O)[C@H]2[C@H]3[C@H](O)[C@H](O)CC(=NOCc4ccccc4)[C@H]3CC[C@H]2C1=O | 0.14 | -1.08 | -0.416 | 0.0807 | -0.273 | 0.239 | 0.392 (inactive) | -0.508 | -1.22 | -0.553 (inactive)
COC(=O)[C@@H]1CC[C@H](C)[C@@H](c2ccc(C)cc2)N1C(=O)c1ccc(C=NOC[C@@H](C)[C@H](OCc2ccccc2)C(C)C)cc1 | 0.188 | 0.903 | 2.13 | -0.168 | -0.0791 | 1.6 | -0.483 (inactive) | -0.998 | -1.01 | -1.19 (inactive)
O=c1n(-c2ccccc2)c(=O)n2n1CC[C@@H]1C(=NOCc3ccccc3)[C@H]3O[C@H]3[C@@H](O)[C@@H]12 | 0.172 | -0.915 | 0.251 | -0.232 | 0.169 | -0.406 | -0.78 (inactive) | -0.0915 | -0.531 | -1.08 (inactive)
CCOC(=O)NN=C1C[C@@H](O)[C@@H](O)[C@@H]2[C@@H]3C(=O)N(Cc4ccccc4)C(=O)[C@@H]3CC[C@H]12 | 0.29 | 0.114 | -1.05 | 0.976 | -2 | 0.366 | 0.42 (inactive) | 0.334 | -0.68 | 0.939 (inactive)
COC(=O)NCC=Cc1nc(CCCO)co1 | 0.206 | -0.683 | 0.392 | 0.225 | 0.0204 | -0.64 | 0.331 (inactive) | -0.0369 | -0.606 | -0.238 (inactive)
C#CCCCON=C1C[C@@H](O)[C@@H](O)[C@@H]2[C@@H]3C(=O)N(CC)C(=O)[C@@H]3CC[C@@H]12 | -0.36 | -0.843 | 0.075 | 0.0133 | 0.338 | -0.836 | -1.26 (inactive) | -0.0744 | -0.312 | -0.526 (inactive)
O=C1[C@H]2[C@H]3[C@H](O)[C@H](O)CC(=NOC[C@@H](O)COCc4ccco4)[C@H]3CC[C@H]2C(=O)N1Cc1ccccc1 | 0.172 | 0.194 | -1.46 | 0.455 | -2.06 | 0.176 | -0.161 (inactive) | 0.714 | -0.441 | 0.968 (inactive)
COc1ccc(COC(=O)NN=C2C[C@@H](O)[C@@H](O)[C@@H]3[C@@H]4C(=O)N(c5ccc(F)cc5F)C(=O)[C@@H]4CC[C@H]23)cc1 | 0.0819 | 0.232 | -1.01 | 0.698 | -0.887 | 0.361 | -0.982 (inactive) | -0.112 | -1.07 | 0.764 (inactive)
COc1ccc(COC(=O)NN=C2C[C@@H](O)[C@@H](O)[C@@H]3[C@@H]4C(=O)N(C5CCCCC5)C(=O)[C@@H]4CC[C@H]23)cc1 | -0.574 | -1.09 | -0.543 | -1.15 | -0.733 | -0.895 | -1.69 (inactive) | 0.249 | -0.244 | 0.0299 (inactive)
COc1ccc(O[C@@H]2[C@H](O)CO[C@@H]2C=Cc2ccccc2)cc1 | 0.069 | 1.72 | -0.0757 | -2.82 | -1.1 | 1.11 | 0.6 (inactive) | 0.132 | 0.322 | -0.548 (inactive)
COC(=O)CC=C[C@@H](C)[C@@H](C=NOCC[C@@H]1C=C[C@H](OC(C)=O)[C@@H](COC(C)=O)O1)NS(=O)(=O)c1ccc(C)cc1 | 0.498 | 0.037 | -0.726 | 0.212 | -0.128 | -0.716 | -1.63 (inactive) | 0.533 | 0.0173 | -0.364 (inactive)
O=C1[C@H]2[C@H]3[C@H](O)[C@H](O)CC(=NOCc4ccccc4)[C@@H]3CC[C@H]2C(=O)N1C[C@@H]1CCCO1 | -0.0287 | -0.444 | -0.581 | 0.229 | -0.812 | -1.01 | 0.577 (inactive) | -0.944 | -0.28 | 0.232 (inactive)
CC(C)=CCCC(C)=CCON=C1C[C@@H](O)[C@@H](O)[C@@H]2[C@@H]3C(=O)N(C4CCCCC4)C(=O)[C@@H]3CC[C@@H]12 | -0.972 | -0.345 | -1.14 | -2.39 | -1.36 | -1.64 | -1.22 (inactive) | -0.258 | -0.859 | 0.023 (inactive)
COc1ccc(O[C@H]2C=C[C@@H](c3ccccc3)O[C@@H]2CON=C(C)C)cc1 | 0.124 | -0.556 | -0.462 | -1.53 | -0.372 | -1.18 | 0.148 (inactive) | 0.472 | -0.867 | 0.0001 (inactive)
